Drawing on ChEMBL document CHEMBL3988442, “University of Dundee, Small-Polar-MMV Screening Library” (2021), this text covers Percent Effect for five compounds.

What all share (parameters): scale not given: direction of the effect not stated beside the values
Test [1] deals with Protein translocase subunit SecA (Escherichia coli (strain K12)) (UniProt P10408). Description: Assay to Identify E. coli SecA ATPase Inhibitors. In kind it is functional. The following applies: 30 µM.
Test [2] deals with T1, Ubiquitin-activating enzyme e1, putative (Leishmania donovani (strain BPK282A1)) (UniProt E9BSI1).
T1 sequence (whole entry): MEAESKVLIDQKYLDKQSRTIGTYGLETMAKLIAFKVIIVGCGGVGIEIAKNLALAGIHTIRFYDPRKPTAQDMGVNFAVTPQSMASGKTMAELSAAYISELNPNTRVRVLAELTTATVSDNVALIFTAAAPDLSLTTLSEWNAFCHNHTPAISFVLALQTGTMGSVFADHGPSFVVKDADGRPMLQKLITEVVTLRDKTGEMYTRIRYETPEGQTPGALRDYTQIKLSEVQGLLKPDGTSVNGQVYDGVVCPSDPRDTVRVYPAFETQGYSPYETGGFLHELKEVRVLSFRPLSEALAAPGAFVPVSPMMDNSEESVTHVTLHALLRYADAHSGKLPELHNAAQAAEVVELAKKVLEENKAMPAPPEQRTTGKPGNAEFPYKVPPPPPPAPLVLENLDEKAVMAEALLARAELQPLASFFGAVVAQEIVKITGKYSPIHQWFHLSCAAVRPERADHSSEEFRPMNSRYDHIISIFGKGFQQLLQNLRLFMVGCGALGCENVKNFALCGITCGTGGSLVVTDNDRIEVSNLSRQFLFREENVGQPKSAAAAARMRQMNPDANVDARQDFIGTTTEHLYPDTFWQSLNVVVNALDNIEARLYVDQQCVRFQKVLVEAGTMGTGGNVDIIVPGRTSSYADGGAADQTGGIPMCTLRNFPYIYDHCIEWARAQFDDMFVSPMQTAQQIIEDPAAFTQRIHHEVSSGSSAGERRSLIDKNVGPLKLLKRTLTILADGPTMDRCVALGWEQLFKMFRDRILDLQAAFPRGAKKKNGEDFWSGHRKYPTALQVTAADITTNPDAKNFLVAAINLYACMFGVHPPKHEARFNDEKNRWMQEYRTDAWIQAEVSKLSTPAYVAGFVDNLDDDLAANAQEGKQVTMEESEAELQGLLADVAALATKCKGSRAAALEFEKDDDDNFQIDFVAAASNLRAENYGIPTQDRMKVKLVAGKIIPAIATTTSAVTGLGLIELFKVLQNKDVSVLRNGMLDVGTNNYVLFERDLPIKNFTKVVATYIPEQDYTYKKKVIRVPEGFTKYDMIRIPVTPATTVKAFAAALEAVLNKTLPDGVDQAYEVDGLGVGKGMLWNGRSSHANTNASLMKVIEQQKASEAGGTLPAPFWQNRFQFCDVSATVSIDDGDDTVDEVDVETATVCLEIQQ
Put plainly: Leishmania donovani Ubiquitin Activating Enzyme (LdE1). It is filed as functional. The following applies: 30 µM.

Test [3] has as its target T2, Aspartate--tRNA(Asp/Asn) ligase (Mycobacterium tuberculosis (strain ATCC 25618 / H37Rv)) (UniProt P9WFW3). Further: in the data most compounds retested in dose-response had high values.
T2 sequence (whole entry): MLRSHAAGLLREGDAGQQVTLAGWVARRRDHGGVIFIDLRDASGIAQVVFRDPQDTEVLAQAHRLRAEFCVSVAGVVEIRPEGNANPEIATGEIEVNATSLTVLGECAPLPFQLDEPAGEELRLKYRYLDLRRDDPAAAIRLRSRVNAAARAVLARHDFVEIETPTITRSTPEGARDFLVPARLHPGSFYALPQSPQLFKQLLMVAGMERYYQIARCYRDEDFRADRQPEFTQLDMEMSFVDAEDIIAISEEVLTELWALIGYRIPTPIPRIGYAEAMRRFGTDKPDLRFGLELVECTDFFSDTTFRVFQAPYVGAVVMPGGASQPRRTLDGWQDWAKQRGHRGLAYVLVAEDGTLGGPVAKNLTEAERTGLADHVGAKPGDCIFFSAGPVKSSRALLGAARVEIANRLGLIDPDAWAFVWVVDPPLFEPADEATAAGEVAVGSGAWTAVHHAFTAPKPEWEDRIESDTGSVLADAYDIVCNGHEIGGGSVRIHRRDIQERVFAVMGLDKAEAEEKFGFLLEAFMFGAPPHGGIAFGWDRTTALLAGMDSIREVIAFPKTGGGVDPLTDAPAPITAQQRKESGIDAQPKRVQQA
Description: Assay for Asp RNA synthetase-1 from Mycobacterium tuberculosis. It is filed as functional. The note with it: 30 µM.

Test [4] addresses AMP-activated protein kinase, AMPK (Homo sapiens) (UniProt P54646+O43741+P54619+Q9UGJ0+Q9Y478+Q13131+Q9UGI9). Put plainly: AMP-dependent Kinase enzyme assay. An in vitro enzyme assay that detects ADP turnover that is directly proportional to AMPK activity. This uses naive AMPK that is activated during the assay with MK-8722. In kind it is functional. The note with it: 30 µM.
Test [5] has as its target Sialic acid-binding Ig-like lectin 9 (Homo sapiens) (UniProt Q9Y336). Description: Hs-Siglec9 ALPHAscreen SOP 20170721. The note with it: 10 µM.
For test [6], the system named is Trypanosoma cruzi. Description: Trypanosoma cruzi phosphomannomutase and mannose-1-phosphate guanylyltransferase assay. It is filed as functional. The note with it: 10 µM.
Test [7] concerns the target T3, Arginase-2, mitochondrial (Homo sapiens) (UniProt P78540).
T3 sequence (whole entry): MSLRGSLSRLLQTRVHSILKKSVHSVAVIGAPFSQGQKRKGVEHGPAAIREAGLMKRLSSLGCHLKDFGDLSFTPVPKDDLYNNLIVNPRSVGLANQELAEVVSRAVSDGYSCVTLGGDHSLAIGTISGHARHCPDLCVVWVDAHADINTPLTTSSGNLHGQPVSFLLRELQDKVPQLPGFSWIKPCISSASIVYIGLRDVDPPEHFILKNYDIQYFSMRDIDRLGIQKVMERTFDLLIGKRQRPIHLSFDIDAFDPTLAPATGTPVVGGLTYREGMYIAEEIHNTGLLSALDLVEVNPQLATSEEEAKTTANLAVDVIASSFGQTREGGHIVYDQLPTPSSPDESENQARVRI
Put plainly: in vitro enzyme assay to detect the production of urea directly proportional to the activity of Arginase II. Further: in the data most compounds retested in dose-response had high values. It is filed as functional. The note with it: 33.3 µM.

The target in test [8] is T4, Proteasome subunit beta (Trypanosoma cruzi) (UniProt O96673).
T4 sequence (whole entry): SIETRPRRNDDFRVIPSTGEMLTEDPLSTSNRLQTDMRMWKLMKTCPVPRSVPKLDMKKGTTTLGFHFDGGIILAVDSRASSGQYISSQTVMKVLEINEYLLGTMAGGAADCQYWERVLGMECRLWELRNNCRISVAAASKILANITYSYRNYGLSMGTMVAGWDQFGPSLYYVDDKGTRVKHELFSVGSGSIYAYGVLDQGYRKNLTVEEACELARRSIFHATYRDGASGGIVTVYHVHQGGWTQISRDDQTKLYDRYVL
Description: Trypanosoma cruzi proteasome chymotrypsin-like activity (TcProtChymo) assay. Further: in the data most compounds retested in dose-response had high values. The note with it: 9.37 µM. In kind it is functional.

The species entered for test [9] is Homo sapiens. Put plainly: To identify inhibition of the IFN signalling (Jak-Stat) pathway via expression of an eGFP reporter gene under the control of an IFN-stimulated response element (ISRE) containing MxA promoter. It is filed as functional. The note with it: 30 µM.
The target in test [10] is Shiga toxin 2 (Escherichia coli O157:H7) (UniProt P09385+P09386). Description: E. coli 0.157:H7 Shiga Toxin SOP - stx2 screening assay. In kind it is functional. The following applies: 30 µM.
Test [11] concerns the target T5, Tyrosyl-tRNA synthetase, putative (Trypanosoma cruzi (strain CL Brener)) (UniProt Q4DSP6).
T5 sequence (whole entry): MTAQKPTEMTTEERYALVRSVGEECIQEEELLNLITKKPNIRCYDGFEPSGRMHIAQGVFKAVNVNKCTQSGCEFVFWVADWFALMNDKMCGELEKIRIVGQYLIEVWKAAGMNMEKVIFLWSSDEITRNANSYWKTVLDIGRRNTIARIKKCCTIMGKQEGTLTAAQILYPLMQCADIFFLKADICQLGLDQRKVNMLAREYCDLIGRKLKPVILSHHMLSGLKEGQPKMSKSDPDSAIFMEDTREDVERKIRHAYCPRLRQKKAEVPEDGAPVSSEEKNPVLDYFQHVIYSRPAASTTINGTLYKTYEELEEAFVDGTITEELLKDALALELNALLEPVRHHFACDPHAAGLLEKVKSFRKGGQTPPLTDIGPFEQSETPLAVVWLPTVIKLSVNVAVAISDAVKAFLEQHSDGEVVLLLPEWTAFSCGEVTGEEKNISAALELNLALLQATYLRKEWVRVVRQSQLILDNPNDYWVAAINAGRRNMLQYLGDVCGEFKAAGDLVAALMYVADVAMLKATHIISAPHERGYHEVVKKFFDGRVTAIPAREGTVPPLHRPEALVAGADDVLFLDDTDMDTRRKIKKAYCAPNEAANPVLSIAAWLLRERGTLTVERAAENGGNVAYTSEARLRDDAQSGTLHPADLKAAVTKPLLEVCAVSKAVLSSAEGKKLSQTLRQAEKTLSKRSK
Put plainly: Trypanosoma cruzi tyrosyl tRNA synthetase (TcYRS) _High Tyrosine SOP. Further: in the data most compounds retested in dose-response had high values. In kind it is functional. The note with it: 30 µM.

Test [12] has as its target T5, Tyrosyl-tRNA synthetase, putative (Trypanosoma cruzi (strain CL Brener)). Put plainly: Trypanosoma cruzi tyrosyl tRNA synthetase (TcYRS) SOP. The following applies: 30 µM. In kind it is functional.
For test [13], the target named is Chromo domain-containing protein 1 (Saccharomyces cerevisiae (strain ATCC 204508 / S288c) (Baker's yeast)) (UniProt P32657). Put plainly: ScCHD-1 Enzyme Inhibition Assay. Further: in the data most compounds retested in dose-response had high values. In kind it is functional. The following applies: 30 µM.
Chain of Chromo domain-containing protein 1 (Saccharomyces cerevisiae (strain ATCC 204508 / S288c) (Baker's yeast)) (P32657 whole entry, the tested form may be a part): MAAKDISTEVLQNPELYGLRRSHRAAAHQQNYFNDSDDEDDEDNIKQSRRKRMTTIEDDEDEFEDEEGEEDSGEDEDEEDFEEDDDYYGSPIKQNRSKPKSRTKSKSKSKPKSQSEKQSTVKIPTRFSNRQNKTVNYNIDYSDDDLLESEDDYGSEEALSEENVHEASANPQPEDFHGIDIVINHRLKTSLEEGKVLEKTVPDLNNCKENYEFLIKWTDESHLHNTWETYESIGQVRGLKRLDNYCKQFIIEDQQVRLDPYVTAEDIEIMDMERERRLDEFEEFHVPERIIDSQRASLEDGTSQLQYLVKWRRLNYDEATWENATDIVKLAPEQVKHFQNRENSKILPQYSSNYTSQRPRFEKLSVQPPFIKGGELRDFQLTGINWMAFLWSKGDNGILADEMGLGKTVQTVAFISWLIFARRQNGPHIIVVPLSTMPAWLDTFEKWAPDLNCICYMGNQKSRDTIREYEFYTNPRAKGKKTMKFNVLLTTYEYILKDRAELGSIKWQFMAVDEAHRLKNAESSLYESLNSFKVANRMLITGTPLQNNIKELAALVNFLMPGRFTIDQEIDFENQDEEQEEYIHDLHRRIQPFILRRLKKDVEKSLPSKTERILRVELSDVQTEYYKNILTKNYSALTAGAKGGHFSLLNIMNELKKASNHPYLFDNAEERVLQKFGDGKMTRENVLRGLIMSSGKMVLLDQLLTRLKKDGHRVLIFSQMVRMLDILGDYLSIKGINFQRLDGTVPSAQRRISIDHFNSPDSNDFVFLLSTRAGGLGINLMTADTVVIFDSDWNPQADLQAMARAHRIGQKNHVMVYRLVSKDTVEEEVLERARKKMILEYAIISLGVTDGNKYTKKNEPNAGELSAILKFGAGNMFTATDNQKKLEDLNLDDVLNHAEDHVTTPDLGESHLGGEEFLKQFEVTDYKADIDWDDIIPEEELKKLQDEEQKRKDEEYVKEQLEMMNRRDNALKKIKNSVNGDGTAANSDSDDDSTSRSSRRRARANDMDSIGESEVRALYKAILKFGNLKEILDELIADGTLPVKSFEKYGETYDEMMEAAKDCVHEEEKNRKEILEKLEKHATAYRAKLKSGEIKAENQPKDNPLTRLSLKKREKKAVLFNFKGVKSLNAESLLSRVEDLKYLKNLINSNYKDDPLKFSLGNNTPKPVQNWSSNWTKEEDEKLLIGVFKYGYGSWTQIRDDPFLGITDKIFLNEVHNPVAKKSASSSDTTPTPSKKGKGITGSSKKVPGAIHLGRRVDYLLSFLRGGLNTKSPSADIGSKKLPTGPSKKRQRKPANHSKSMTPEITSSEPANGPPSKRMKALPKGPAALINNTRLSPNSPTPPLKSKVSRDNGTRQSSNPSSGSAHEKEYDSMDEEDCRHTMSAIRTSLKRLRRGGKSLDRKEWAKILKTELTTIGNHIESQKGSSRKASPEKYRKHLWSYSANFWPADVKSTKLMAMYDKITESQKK

For some assays here: Entries with a potency or affinity are not part of this list.

Chain of Sialic acid-binding Ig-like lectin 9 (Homo sapiens) (Q9Y336 whole entry): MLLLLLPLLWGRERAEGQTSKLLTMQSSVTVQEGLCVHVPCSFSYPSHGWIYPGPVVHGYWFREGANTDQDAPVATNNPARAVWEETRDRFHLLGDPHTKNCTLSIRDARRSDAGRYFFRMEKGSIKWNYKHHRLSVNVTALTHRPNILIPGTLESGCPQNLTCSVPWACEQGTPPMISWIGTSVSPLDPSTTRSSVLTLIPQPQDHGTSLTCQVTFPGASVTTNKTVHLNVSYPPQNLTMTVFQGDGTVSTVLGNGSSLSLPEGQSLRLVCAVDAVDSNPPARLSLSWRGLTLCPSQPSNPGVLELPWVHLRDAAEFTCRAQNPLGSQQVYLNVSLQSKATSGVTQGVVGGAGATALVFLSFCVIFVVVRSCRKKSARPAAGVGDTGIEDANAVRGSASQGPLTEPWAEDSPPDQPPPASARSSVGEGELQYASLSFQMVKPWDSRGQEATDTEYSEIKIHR
Chain of Protein translocase subunit SecA (Escherichia coli (strain K12)) (P10408 whole entry): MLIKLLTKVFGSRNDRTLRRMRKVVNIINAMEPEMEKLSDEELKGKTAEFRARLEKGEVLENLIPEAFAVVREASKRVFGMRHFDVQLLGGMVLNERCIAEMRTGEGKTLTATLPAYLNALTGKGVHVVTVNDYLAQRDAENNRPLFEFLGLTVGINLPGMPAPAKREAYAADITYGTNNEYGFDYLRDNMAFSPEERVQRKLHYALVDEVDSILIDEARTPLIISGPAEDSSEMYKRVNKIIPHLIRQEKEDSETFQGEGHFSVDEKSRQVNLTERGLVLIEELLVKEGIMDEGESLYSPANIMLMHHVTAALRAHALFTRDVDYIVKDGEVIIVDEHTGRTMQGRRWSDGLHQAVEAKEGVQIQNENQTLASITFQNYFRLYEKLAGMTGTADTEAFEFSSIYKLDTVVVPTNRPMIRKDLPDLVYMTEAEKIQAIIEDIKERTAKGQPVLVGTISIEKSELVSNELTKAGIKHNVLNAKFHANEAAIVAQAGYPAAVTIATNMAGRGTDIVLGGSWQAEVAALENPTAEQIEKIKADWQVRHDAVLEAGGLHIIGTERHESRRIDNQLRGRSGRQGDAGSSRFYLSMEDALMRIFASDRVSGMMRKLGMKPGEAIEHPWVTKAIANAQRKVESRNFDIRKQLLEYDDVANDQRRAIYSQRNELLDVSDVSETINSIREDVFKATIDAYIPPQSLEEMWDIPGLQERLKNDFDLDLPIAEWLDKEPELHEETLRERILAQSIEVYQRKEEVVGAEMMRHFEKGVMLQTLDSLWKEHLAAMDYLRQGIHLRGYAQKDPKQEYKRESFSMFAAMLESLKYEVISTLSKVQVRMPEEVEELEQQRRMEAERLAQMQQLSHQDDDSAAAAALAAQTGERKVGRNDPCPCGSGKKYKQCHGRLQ

Take `c1cc(CO[C@@H]2CC[C@H]3[C@H]2OCCN3CC2CCOCC2)ccn1`: the Percent Effect was 1.51% in test [1]; 16.2% in test [2]; 5.55% in test [3]; 7.58% in test [4]; -13.8% in test [5]; -4.79% in [6]. Further, the Percent Effect in test [7] is -0.319%; in test [8], 3.51%; in [9], 45.1%; in test [10] it was -7.6%; in [11], 2.16%; in test [12] it was 10.3%. Moreover, in test [13], the Percent Effect is -9.05%.

With `c1ccc(CN2C[C@@H]3OCCN(CC4CCCO4)[C@@H]3C2)nc1` (stereo not given in full), the Percent Effect in test [1] was -4.3%; in test [2], 10.8%; in test [3], -0.749%; in test [4] it was -3.75%; in test [5] it was 1.76%; in test [6] it was 4.01%. Further, the Percent Effect in test [7] is 15%; in test [8] it was 15.5%; in test [9], 22.6%; in [10] it was 4.43%; in test [11], 7.57%; in [12] it was 15.4%. Further, the Percent Effect in test [13] was -4.89%.

As to `O=C1OCCC1N1CCN(C(=O)Cc2c[nH]c3ccccc23)CC1` (stereo not given), the Percent Effect was -0.412% in test [1]; 18.9% in test [2]; 6.13% in test [3]; -14.5% in test [4]; -1.41% in test [5]; 3.49% in test [6]. The Percent Effect in test [7] is -9.62%; in test [8], 15.7%; in test [9] it was 9.19%; in test [10], 15.5%; in test [11], 12.3%; in test [12], 23.5%. The Percent Effect in [13] is -11.1%.

Regarding `O=C(Cc1cccs1)N1C[C@@H]2OCCN(CC3CCCO3)[C@@H]2C1` (stereo not given in full), the Percent Effect was -3.88% in test [1]; 0% in [2]; -5.27% in [3]; -1.33% in [4]; 4.51% in test [5]; -2.58% in test [6]. Moreover, the Percent Effect in [7] was -0.399%; in test [8], 15.3%; in test [9] it was 15.2%; in test [10], -19.8%; in [11], 2.08%; in [12], 6.17%. In addition, in test [13], the Percent Effect was -0.242%.

Take `O=C(Cc1cccs1)N1C[C@@H]2OCCN(CC3CCCC3)[C@@H]2C1`: the Percent Effect was -3.05% in test [1]; 11% in test [2]; -2.94% in [3]; -0.507% in [4]; 19.2% in test [5]; 1.59% in [6]. For the same compound, the Percent Effect in test [7] was -6.79%; in test [8] it was 4.37%; in test [9] it was -10.9%; in [10] it was 13.2%; in test [11] it was 4.17%; in [12], 6.17%. For the same compound, the Percent Effect in test [13] was -1.65%.
